This is part of a sample that, as a whole, favours compounds with a hit. Of some 83,000 tested, about 20% had one in any assay.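 Compound tested at a single concentration for 48 hours in 96-well plates; a percent growth value below 10 was scored as active.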 Values without a mark were called inactive. Active and inactive are the calls of the source.

In one experiment the test system is HCT-15 colon. As to the kind of experiment: NCI-60 one-dose screen, 48 h (100 = growth as untreated, 0 = no growth, -100 = all killed). The settings on record: 10 µM unless noted.
With `CCOC(=O)c1cnc2ccc(Br)cc2c1Nc1cccc(S(N)(=O)=O)c1`, the growth is 90.8%.
Same read-out and setting: in the case of `CCCCC(CCCCCC(CCCC)C1NC(C)Cc2cc(OC)c(OC)cc21)C1NC(C)Cc2cc(OC)c(OC)cc21` (centres undefined) it was -95.5% (active); in that of `O=C(N=c1n(-c2ccccc2)nc2n1CCN2C1=NCCN1C(=O)c1ccc(Cl)cc1)c1ccc(Cl)cc1`, 57%; in that of `O=C(OCc1ccc2c(Cl)cc(Cl)c(O)c2n1)N1CCN(C(=O)c2cc3cc(F)ccc3[nH]2)CC1`, 10.6%.
`CC1=C/C(=C(\c2cc(C)c(O)c(C(=O)O)c2)c2c(Cl)cccc2Cl)C=C(C(=O)O)C1=O`: the growth is 105%.
On to `COc1ccc(C(=O)CCC(=O)O)cc1`, for which the growth is 77.6%.
Same read-out and setting: in the case of `CCN(CC)c1ccc(/C=C/C=C2\NC(=O)NC2=O)cc1` it was 29.5%; in that of `COc1cc(NCc2ccccc2O)c2ncccc2c1`, 77.8%.
Same read-out and setting: the result for `O=C(Oc1ccc(Cl)cc1[N+](=O)[O-])Oc1ccc(Cl)cc1[N+](=O)[O-]` reads 106%.
For the molecule `COc1ccc(-c2cc(-c3ccc(OC)c(OC)c3)nc(SCCCCCC(=O)NO)n2)cc1`, the growth was 96.5%.
Still for that read-out and setting: the result for `O=C(NCCCNC(=O)OCc1ccc2cccc(O)c2n1)OCc1ccc2cccc(O)c2n1` reads 1.71% (active); that for `CCCCNC(=O)NS(=O)(=O)Cc1ccccc1`, 109%; that for `Nc1cccc2c1C(=O)c1cccc(NC(=O)c3ccccc3)c1C2=O`, 28.6%.
Take `Cc1cc(NN=C(c2ccc(O)cc2)c2ccc(O)cc2)c([N+](=O)[O-])cc1[N+](=O)[O-]`: the growth was 46.3%.
As to `CC1(C(=O)O)CCC(N)(C(=O)O)C1(C)C` (centres undefined), the growth is 106%.
`O=C(Nc1cccc(F)c1)c1cc(=O)[nH]c2cc(Br)ccc12`: the growth is 28.6%.
Take `N#Cc1c(Cl)nc(SCC2CO2)nc1-c1ccccc1` (centres undefined): the growth was 110%.
Still for that read-out and setting: in the case of `CC1Cc2c(Cl)ncnc2N(C)c2ccc(Cl)cc21` (centres undefined) it was 6.68% (active).
`CCCc1cc2cc(-n3nc(C)c4c3CC(C)(C)CC4=O)cc(NC3CCSCC3)c2c(=O)[nH]1`: the growth is 41.4%.
Turning to `O=C(O)c1cn(C2CC2)c2cc(N3CCN(Cc4cc(Cl)ccc4O)CC3)c(F)cc2c1=O`, the growth is 45.7%.
Same read-out and setting: the result for `COc1ccc2nc3cc(Cl)ccc3c(Nc3ccc(O)c(CN4CCCC4)c3)c2c1` reads 0.129% (active); that for `COc1ccc(C(=O)c2nccc3cc(OC)c(OC)cc23)cc1OC`, 96.7%; that for `CC1Cc2c(Cl)ncnc2N(C)c2ccc(O)cc21` (centres undefined), 67.3%.
With `COc1ccc(-c2cc(-c3ccccc3)nc(NCCNc3ccnc4cc(Cl)ccc34)n2)cc1`, the growth is -81% (active).
`Cn1cc(-c2noc(C(=O)c3cn(C)c4ncc(Br)cc34)n2)c2ccccc21`: the growth is 97.7%.
In the case of `O=C1CN(Cc2ccc(C(=O)NO)cc2)C(=O)[C@@H](Cc2ccccc2)N1`, the growth was 104%.
On the same count and under the same terms, in the case of `O=C1/C(=C/c2ccc(OCc3ccccc3)cc2)Oc2cc(OCCN3CCCCC3)ccc21` it was 14%; in that of `COC(=O)[C@@H](NC(=O)NC(=O)NC(=O)CI)C(C)C`, 37%; in that of `c1ccc2c(c1)CN(CCCN1CCOCC1)C2`, 102%.
With `Clc1ccccc1/C=N\Nc1ccccn1`, the growth was 77.6%.
With `CN(C)CCCNc1nc(-c2cccc(C(Cl)(Cl)Cl)c2)nc(C(Cl)(Cl)Cl)n1`, the growth was 108%.
Take `CC1(C)CC[C@]2(C(N)=O)CC[C@]3(C)C(=CC[C@@H]4[C@@]5(C)C/C(=C/c6ccncc6)C(=O)C(C)(C)[C@@H]5CC[C@]43C)[C@@H]2C1`: the growth is -49.7% [100 µM] (active).
Still for that read-out and setting: the result for `COc1ccc(N(c2nc(-c3ccc([N+](=O)[O-])cc3)cs2)C(C)C)cc1` reads 88%.
For `CCOc1ccc(/C=C(\C#N)c2cc3ccccc3[nH]2)cc1`, the growth was 28.8%.
The same measure, in the same setting: in the case of `c1coc2occoc=2o1` it was 102%; in that of `COc1cc2c(c(OC)c1)C1c3cc(OC)ccc3NC(=O)N1CC2` (centres undefined), 49.7%; in that of `CCC(C)[C@H](NC(=O)NC(=O)NC(=O)CI)C(=O)OC` (some centres undefined), 14.9%.

Another experiment deals with HT29 colon. Described as above. The settings on record: 10 µM unless noted.
For `CCOC(=O)c1cnc2ccc(Br)cc2c1Nc1cccc(S(N)(=O)=O)c1`, the growth was 107%.
On to `CCCCC(CCCCCC(CCCC)C1NC(C)Cc2cc(OC)c(OC)cc21)C1NC(C)Cc2cc(OC)c(OC)cc21` (centres undefined), for which the growth was -86.3% (active).
For `O=C(N=c1n(-c2ccccc2)nc2n1CCN2C1=NCCN1C(=O)c1ccc(Cl)cc1)c1ccc(Cl)cc1`, the growth is 59.7%.
Turning to `O=C(OCc1ccc2c(Cl)cc(Cl)c(O)c2n1)N1CCN(C(=O)c2cc3cc(F)ccc3[nH]2)CC1`, the growth was 99.1%.
Still for that read-out and setting: the result for `CC1=C/C(=C(\c2cc(C)c(O)c(C(=O)O)c2)c2c(Cl)cccc2Cl)C=C(C(=O)O)C1=O` reads 97.8%.
For `COc1ccc(C(=O)CCC(=O)O)cc1`, the growth is 49.8%.
Take `CCN(CC)c1ccc(/C=C/C=C2\NC(=O)NC2=O)cc1`: the growth was -30.1% (active).
The same measure, in the same setting: the result for `COc1cc(NCc2ccccc2O)c2ncccc2c1` reads 102%.
Turning to `O=C(Oc1ccc(Cl)cc1[N+](=O)[O-])Oc1ccc(Cl)cc1[N+](=O)[O-]`, the growth is 107%.
Still for that read-out and setting: in the case of `COc1ccc(-c2cc(-c3ccc(OC)c(OC)c3)nc(SCCCCCC(=O)NO)n2)cc1` it was 31.3%.
Same read-out and setting: in the case of `O=C(NCCCNC(=O)OCc1ccc2cccc(O)c2n1)OCc1ccc2cccc(O)c2n1` it was 17%.
The same measure, in the same setting: in the case of `CCCCNC(=O)NS(=O)(=O)Cc1ccccc1` it was 114%.
With `Nc1cccc2c1C(=O)c1cccc(NC(=O)c3ccccc3)c1C2=O`, the growth is 2.96% (active).
As for `Cc1cc(NN=C(c2ccc(O)cc2)c2ccc(O)cc2)c([N+](=O)[O-])cc1[N+](=O)[O-]`, the growth is 91.5%.
With `CC1(C(=O)O)CCC(N)(C(=O)O)C1(C)C` (centres undefined), the growth was 103%.
Take `O=C(Nc1cccc(F)c1)c1cc(=O)[nH]c2cc(Br)ccc12`: the growth is 9.92% (active).
The same measure, in the same setting: in the case of `N#Cc1c(Cl)nc(SCC2CO2)nc1-c1ccccc1` (centres undefined) it was 111%.
As for `CC1Cc2c(Cl)ncnc2N(C)c2ccc(Cl)cc21` (centres undefined), the growth is -0.897% (active).
On to `CCCc1cc2cc(-n3nc(C)c4c3CC(C)(C)CC4=O)cc(NC3CCSCC3)c2c(=O)[nH]1`, for which the growth is 9.23% (active).
For `O=C(O)c1cn(C2CC2)c2cc(N3CCN(Cc4cc(Cl)ccc4O)CC3)c(F)cc2c1=O`, the growth is 44.9%.
The same measure, in the same setting: in the case of `COc1ccc2nc3cc(Cl)ccc3c(Nc3ccc(O)c(CN4CCCC4)c3)c2c1` it was -22.8% (active).
Still for that read-out and setting: the result for `COc1ccc(C(=O)c2nccc3cc(OC)c(OC)cc23)cc1OC` reads 113%; that for `CC1Cc2c(Cl)ncnc2N(C)c2ccc(O)cc21` (centres undefined), 74.7%; that for `COc1ccc(-c2cc(-c3ccccc3)nc(NCCNc3ccnc4cc(Cl)ccc34)n2)cc1`, -48.8% (active).
Still for that read-out and setting: in the case of `Cn1cc(-c2noc(C(=O)c3cn(C)c4ncc(Br)cc34)n2)c2ccccc21` it was 105%.
In the case of `O=C1CN(Cc2ccc(C(=O)NO)cc2)C(=O)[C@@H](Cc2ccccc2)N1`, the growth is 113%.
Still for that read-out and setting: the result for `O=C1/C(=C/c2ccc(OCc3ccccc3)cc2)Oc2cc(OCCN3CCCCC3)ccc21` reads 33.2%; that for `COC(=O)[C@@H](NC(=O)NC(=O)NC(=O)CI)C(C)C`, 60.2%; that for `c1ccc2c(c1)CN(CCCN1CCOCC1)C2`, 107%.
For `Clc1ccccc1/C=N\Nc1ccccn1`, the growth is 94.3%.
On to `CN(C)CCCNc1nc(-c2cccc(C(Cl)(Cl)Cl)c2)nc(C(Cl)(Cl)Cl)n1`, for which the growth was 94.9%.
Same read-out and setting: the result for `CC1(C)CC[C@]2(C(N)=O)CC[C@]3(C)C(=CC[C@@H]4[C@@]5(C)C/C(=C/c6ccncc6)C(=O)C(C)(C)[C@@H]5CC[C@]43C)[C@@H]2C1` reads -65.4% [100 µM] (active).
For `COc1ccc(N(c2nc(-c3ccc([N+](=O)[O-])cc3)cs2)C(C)C)cc1`, the growth is 97.2%.
The same measure, in the same setting: the result for `CCOc1ccc(/C=C(\C#N)c2cc3ccccc3[nH]2)cc1` reads 13.8%.
Take `c1coc2occoc=2o1`: the growth is 106%.
Same read-out and setting: in the case of `COc1cc2c(c(OC)c1)C1c3cc(OC)ccc3NC(=O)N1CC2` (centres undefined) it was 32.3%; in that of `CCC(C)[C@H](NC(=O)NC(=O)NC(=O)CI)C(=O)OC` (some centres undefined), 42.3%.

(Values after PubChem BioAssay (NCI).)
